Experimental data as given in article PMC7826789 (International Journal of Molecular Sciences, 2021).

Columns and labels:
Conditions in all cases: Compound Concentration (nM):1000
PIK3CA(C420R) = test system: PIK3CA(C420R)
PIK3CA(E542K) = test system: PIK3CA(E542K)
PIK3CA(E545A) = test system: PIK3CA(E545A)
PIK3CA(E545K) = test system: PIK3CA(E545K)
PIK3CA(H1047L) = test system: PIK3CA(H1047L)
PIK3CA(H1047Y) = test system: PIK3CA(H1047Y)
PIK3CA(I800L) = test system: PIK3CA(I800L)
PIK3CA(M1043I) = test system: PIK3CA(M1043I)
PIK3CA(Q546K) = test system: PIK3CA(Q546K)
PIK3CA = test system: PIK3CA
PIK3CB = test system: PIK3CB
PIK3CD = test system: PIK3CD
PIK3CG = test system: PIK3CG
PIK4CB = test system: T1, PIK4CB
T1 construct: gene PI4KB

PIKFYVE = test system: PIKFYVE
PIM1 = test system: PIM1
PIM2 = test system: PIM2
PIM3 = test system: PIM3
PIP5K1A = test system: PIP5K1A
PIP5K1C = test system: PIP5K1C
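Further: KINOMEscan scanMAX binding as percent activity remaining versus control; lower means stronger binding.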

Compound	Percent Control (PIK3CA(C420R))	Percent Control (PIK3CA(E542K))	Percent Control (PIK3CA(E545A))	Percent Control (PIK3CA(E545K))	Percent Control (PIK3CA(H1047L))	Percent Control (PIK3CA(H1047Y))	Percent Control (PIK3CA(I800L))	Percent Control (PIK3CA(M1043I))	Percent Control (PIK3CA(Q546K))	Percent Control (PIK3CA)	Percent Control (PIK3CB)	Percent Control (PIK3CD)	Percent Control (PIK3CG)	Percent Control (PIK4CB)	Percent Control (PIKFYVE)	Percent Control (PIM1)	Percent Control (PIM2)	Percent Control (PIM3)	Percent Control (PIP5K1A)	Percent Control (PIP5K1C)
NS(=O)(=O)c1ccc(Nc2ncc(-c3ccccc3)o2)cc1 [GW572399X]	100%	100%	100%	100%	93%	100%	100%	93%	100%	100%	100%	100%	100%	71%	100%	100%	100%	100%	100%	74%
CCS(=O)(=O)c1ccc(OC)c(Nc2ncc(-c3cccc(OC)c3)o2)c1 [GW580509X]	100%	100%	100%	100%	100%	98%	100%	100%	100%	100%	100%	93%	100%	40%	91%	100%	100%	100%	100%	17%
C[C@@H](Oc1cc(-n2cnc3ccc(OC4CCN(C)CC4)cc32)sc1C(N)=O)c1ccccc1Cl [GSK579289A]	60%	80%	67%	78%	76%	100%	78%	72%	100%	65%	20%	27%	11%	100%	15%	19%	100%	29%	21%	72%
COc1ccc(COc2ccc(Cc3cnc(N)nc3N)cc2OC)cc1 [GW632580X]	100%	96%	100%	91%	75%	100%	93%	100%	100%	76%	93%	100%	77%	100%	100%	100%	91%	100%	94%	100%
COc1cc2ncnc(Nc3ccc4c(cnn4Cc4ccccc4)c3)c2cc1OC.Cl [GW282449A]	100%	100%	100%	100%	100%	100%	99%	100%	100%	100%	100%	100%	100%	100%	93%	100%	100%	100%	100%	76%
CN(C)CCNC(=O)Nc1ccc(N(C)c2ccnc(Nc3ccc(CS(C)(=O)=O)cc3)n2)cc1.Cl [GW830900A]	100%	84%	100%	80%	100%	98%	86%	92%	87%	92%	84%	76%	91%	11%	100%	100%	100%	97%	23%	86%
O=C(Nc1n[nH]c2nc(-c3ccc(O)cc3)c(Br)cc12)C1CC1 [SB-725317]	92%	100%	100%	100%	100%	93%	100%	100%	100%	100%	100%	75%	100%	100%	99%	23%	0.4%	9.3%	100%	59%
COc1cc(N2CCN(C(C)C)CC2)ccc1Nc1nc(Nc2ccc(F)cc2C(=O)NC[C@@H](O)CO)c2cc[nH]c2n1 [GSK1392956A]	99%	100%	100%	95%	100%	83%	97%	97%	100%	100%	96%	80%	100%	100%	95%	100%	100%	100%	100%	100%
COc1cc2ncn(-c3cc(O[C@H](C)c4ccccc4Cl)c(C(N)=O)s3)c2cc1OC [GSK237701A]	65%	44%	62%	51%	53%	56%	49%	52%	58%	54%	31%	28%	12%	67%	74%	88%	100%	66%	0%	9.9%
NS(=O)(=O)c1ccc(N/N=C2\C(=O)Nc3ccc(C(=O)NCCc4c[nH]cn4)cc32)cc1 [GW300660X]	100%	100%	100%	100%	98%	100%	98%	81%	100%	100%	100%	100%	95%	100%	100%	32%	100%	32%	100%	0.7%
CC1=C(C(=O)Nc2ccc3[nH]ncc3c2)C(c2ccc3ccccc3c2)CC(=O)N1 (stereo not shown) [GSK270822A]	90%	83%	91%	88%	97%	89%	93%	74%	86%	90%	70%	100%	97%	73%	83%	91%	100%	92%	95%	99%
COc1ccccc1-c1cc(/C=C2\C(=O)Nc3ncc(Br)cc32)cc(Br)c1O [GW442130X]	78%	100%	76%	100%	100%	50%	100%	60%	100%	83%	80%	64%	65%	68%	30%	100%	96%	100%	86%	100%
CCc1ccc(Oc2nccc(-c3c(-c4ccc(F)cc4)ncn3C3CCNCC3)n2)cc1 [SB-242719]	81%	98%	87%	92%	63%	81%	91%	100%	90%	92%	99%	72%	95%	100%	100%	100%	100%	100%	87%	100%
CCn1c(-c2nonc2N)nc2c(C#CC(C)(C)O)nc(OCCNC)cc21.Cl [GSK949675]	100%	100%	88%	100%	100%	77%	100%	100%	100%	75%	91%	82%	73%	100%	20%	100%	56%	100%	79%	0%
NS(=O)(=O)c1ccc(N/N=C2\C(=O)Nc3ccc(Cl)cc32)cc1 [GW280670X]	100%	100%	100%	100%	100%	100%	100%	100%	100%	100%	100%	94%	100%	100%	94%	100%	100%	100%	100%	80%
COc1cc(C=NNc2ncnc3c2cnn3-c2ccccc2)ccc1O [GW513184X]	78%	100%	76%	100%	100%	62%	100%	59%	100%	78%	100%	76%	22%	34%	4.9%	100%	100%	100%	29%	51%
COc1ccc2c(-c3ccnc(Nc4cccc(OC(F)(F)F)c4)n3)cnn2n1 [GW810372X]	86%	100%	90%	97%	75%	82%	91%	100%	100%	100%	100%	69%	85%	72%	69%	100%	100%	100%	77%	66%
COc1cc(C)c(N(C)C(=O)CN(C)C)cc1Nc1nc(Nc2cccc(F)c2C(N)=O)c2cc[nH]c2n1 [GSK2219385]	84%	100%	97%	100%	100%	67%	100%	100%	100%	100%	100%	75%	100%	85%	97%	90%	92%	86%	100%	100%
COc1cccc(-n2ncc3c(N/N=C/c4ccncc4)ncnc32)c1 [GW784752X]	100%	100%	100%	92%	100%	100%	96%	100%	100%	100%	94%	100%	54%	90%	18%	100%	100%	100%	86%	79%
CCS(=O)(=O)c1ccc(OC)c(Nc2ncc(-c3cccc(F)c3)o2)c1 [GW621970X]	100%	100%	100%	100%	100%	97%	100%	93%	100%	100%	100%	100%	100%	100%	100%	100%	100%	100%	99%	28%
